Bioassay records deposited in PubChem by National Center for Advancing Translational Sciences (NCATS).
PNC inhibitor = blocks assembly of the perinucleolar compartment; PC3M PTB-GFP, PNC prevalence imaging, 16 h; stronger effect = lower value; activity change (PNC), negative = inhibition, % at 10 µM; 140,000 compounds, 3.1% hits; AID 2417;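 active means readout at or below -70, meaning at least 70% loss of cells showing the perinucleolar compartment, a nuclear body marking cancer cells; inconclusive means readout between -30 and a set limit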;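 further: plate controls were DMSO wells for no effect and camptothecin positive control wells for full effect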
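Read-out is percentage of cells bearing a perinucleolar compartment, from automated 20x imaging of fixed, Hoechst-stained PC3M PTB-GFP cells. Cells were seeded 4 h, then exposed 16 h to compound (23 nl of library stock) in duplicate plates.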
ALDH1A1 block = blocks purified human ALDH1A1 activity | P00352 | Purified ALDH1A1, NADH fluorescence, propionaldehyde substrate | Potency, µM (highest dose often 75.3 µM), inactives show top-dose activity, negative = inhibition, most hits filed as inhibitors | 220,000 compounds, 7.3% hits | AID 1030;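 further: potency means the concentration at half of the fitted maximal effect; plate controls were no enzyme wells and a reference inhibitor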
HPGD block = inhibitors of human 15-hydroxyprostaglandin dehydrogenase (HPGD); Potency, µM, for inactives: at the top dose activity change, negative = inhibition, most hits filed as inhibitors; 150,000 compounds, 4.3% hits; purified HPGD, NADH fluorescence kinetic, PGE2 substrate; P15428; further: potency means the concentration at half of the fitted maximal effect
Target sequence (P15428 whole entry, looked up): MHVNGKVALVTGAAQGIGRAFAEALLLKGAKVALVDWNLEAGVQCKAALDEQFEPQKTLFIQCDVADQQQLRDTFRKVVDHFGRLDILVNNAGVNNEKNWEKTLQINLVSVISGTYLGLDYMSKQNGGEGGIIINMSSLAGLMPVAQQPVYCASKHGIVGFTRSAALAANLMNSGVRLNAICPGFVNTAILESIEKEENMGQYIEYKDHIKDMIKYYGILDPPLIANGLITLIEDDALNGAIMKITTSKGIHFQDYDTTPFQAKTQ
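20 nM HPGD preincubated 15 min at room temperature with compound in 50 mM Tris-HCl pH 8, 0.01% Tween 20. Started with 1 mM NAD+ and 30 uM prostaglandin E2; NADH fluorescence (360/450 nm) read 5 times over 30-s intervals, last minus first.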
Numbers without * were called inactive; ? = inconclusive; nt = no result given; [ ] = another dose, or the depositor's remark. This is a sample that favours compounds with a hit; in the whole collection about 11% have one here. Unless noted, the call rests on the fitted dose curve; in most records, active means well fitted inhibition curve with a large enough effect (not every such curve was filed as active); inconclusive means small, poorly fitted or top-dose-only effect, or another doubt; inactive means no such curve, though single readings can be large or run the other way. Unless noted, on the % scale 0 is the no-effect control and ±100 the full control effect.

SMILES | PNC inhibitor | ALDH1A1 block | HPGD block
Cc1ccc2[nH]c(O)c(N=NC(=O)C3CC3c3ccccc3)c2c1Br (centres undefined) | -25 | 1% | -8%
NC1=C([N+](=O)[O-])C(c2ccc(F)cc2)C2=C(CCCC2=O)O1 (centres undefined) | 2 | -1% | -30%
CN(C)CCN(C(=O)c1ccc(Br)s1)c1nc2cc3c(cc2s1)OCCO3 | nt | 7% | nt
Cc1ccc(-c2ccc(SCC(=O)Nc3cc(C)on3)nn2)cc1 | nt | 24% | nt
CCC(=O)N(Cc1ccco1)c1nc(-c2ccc(OC)cc2)cs1 | 17 | 2% | -2%
CC(C)CCN(CCC(C)C)C/C(O)=C(\C#N)c1nc(-c2ccccc2)cs1 | -11 | -10% | -21%
Cc1cc(C)c(O)c(-c2cc(C(=O)NCc3ccccc3)[nH]n2)c1 | 35 | ? | -13%
Cc1ccc(-c2n[nH]c(=S)n2/N=C/c2cccn2C)cc1 | 24 | -16% | 8.9µM*
S=C1NC[C@H](CC2CCCCC2)N1CC1CCCCC1 | nt | -5% | nt
O=C1/C(=C/c2ccccc2O)SC(=S)N1Cc1cccnc1 | 73 | 7.5µM* | 2.8µM*
O=[N+]([O-])c1cccc(Cl)c1CSc1ccccn1 | nt | 20µM* | nt
O=C(Nc1c2c(nn1-c1ccc(F)cc1)CS(=O)(=O)C2)c1ccc(S(=O)(=O)N2CCOCC2)cc1 | nt | 6% | nt
CN(C)c1ccc(S(=O)(=O)NCC(=O)OCC(=O)Nc2cccc(Cl)c2)cc1[N+](=O)[O-] | 42 | 7.9µM* | 3%
CC(OC(=O)c1ccc2ncsc2c1)C(=O)Nc1ncc(Cl)cc1Cl (centres undefined) | 38 | 15% | -9%
Cc1c(NC(=O)CS(=O)(=O)c2ccccc2)c(=O)n(-c2ccccc2)n1C | nt | -5% | nt
CN1C(CC(=O)c2ccccc2)CCCC1CC(O)c1ccccc1 (centres undefined) | -110* | -2% | -10%
O=C(NC(=S)Nc1cccc2ncccc12)c1ccccc1 | nt | 14µM* | nt
CCOC(=O)c1ccc(NS(=O)(=O)c2ccc(SC)cc2)cc1 | -27 | ? | -13%
O=[N+]([O-])c1ccc(CN2CCN(c3ccc4ccccc4n3)CC2)cc1 | nt | 0% | nt
CS(=O)(=O)N(CC(=O)Nc1cccc([N+](=O)[O-])c1)c1cccc(F)c1 | nt | 3% | nt
CC(C)CCNC(=O)COC(=O)c1cc(Br)c(Br)s1 | nt | -3% | nt
O=S(=O)(c1ccc2ccccc2c1)N1CCN(S(=O)(=O)c2ccc3ccccc3c2)CC1 | nt | 3%[13.5 µM] | 0%
COc1ccc(CNC(=O)Cn2cc3c(n2)CCCCC3)cc1 | ? | 1.1µM* | 1%
O=C(C1CCC1)N1CCc2cc(S(=O)(=O)NC3CCCc4ccccc43)ccc21 (centres undefined) | 28 | -9% | ?
Cc1cc(C)n(C(=O)CNC(=O)CCc2ccccc2)n1 | ? | 5% | 16µM*
SMILES | PNC inhibitor | ALDH1A1 block | HPGD block
CCN(CC)c1ccc(C=C2C(=O)OC(C)(C(C)(C)C)OC2=O)cc1 (centres undefined) | 96 | 1% | -12%
COc1ccccc1C(=O)N(CCC1CCCN1C)c1nc2ccccc2s1 (centres undefined) | nt | 8% | nt
N#CC(CC(=O)O)=C(c1ccccc1)c1ccccc1 | nt | 4%[13.5 µM] | -25%
S=C1NCCOCCOCCOCCNC(=S)N2CCOCCOCCN1CCOCCOCC2 | nt | 5% | nt
O=C(NNC1OC(CO)C(O)C(O)C1O)c1cccc(Br)c1 (centres undefined) | nt | 11µM* | nt
Nc1ncnc2nn([C@H]3O[C@@H](CO)[C@@H](O)[C@H]3O)nc12 | nt | 3%[13.5 µM] | -13%
Cc1nnc(NC(=O)CSc2nnc(-c3ccco3)o2)s1 | nt | 4% | nt
COC(=O)c1c(N2C(=O)CC(Sc3ccccc3C(=O)O)C2=O)sc(C)c1C (centres undefined) | nt | -1% | nt
CNC(=O)c1nn(-c2ccc(Cl)cc2)ccc1=O | 17 | -8% | -23%
CC(C)OC(=O)CSc1nnc(-c2ccncc2)n1N | -24 | 5% | -3%
NS(=O)(=O)c1cc(C(=O)OCC(=O)Nc2ccc(N3CCCCC3)cc2)ccc1Cl | nt | -7% | nt
C=CC(C)(O)CCCC(C)CCCC(C)CCCC(C)C (centres undefined) | nt | -2% | -1%
COCC1=C(C(=O)OC)C(c2ccco2)n2ncnc2N1 (centres undefined) | nt | -6% | nt
O=S(=O)(NCC(c1cccnc1)N1CCN(c2ccccc2)CC1)c1cccs1 (centres undefined) | ? | 2.5µM* | -11%
N=C(N)S/C=C\C(=O)O | nt | 7.9µM* | 35µM*
CCCCN1C(=O)C(O)(CC(=O)c2ccco2)c2cc(Br)ccc21 (centres undefined) | -28 | 8.9µM* | 2%
COc1ccc(OC)c(NC(=O)c2cc(S(=O)(=O)NCc3ccco3)ccc2F)c1 | -26 | 22µM* | ?
Cc1ccc2nc(NC(=O)COC(=O)CSc3nc(C)cc(C)n3)sc2c1 | -27 | 13µM* | ?
CCC(=O)N1CCN(CCN=CC2=C(O)CC(c3ccc(OC)cc3)CC2=O)CC1 (centres undefined) | -7 | 10% | -6%
COC(=O)[C@@H]1C[C@H]2CC[C@H](O)C[C@H]2N1Cc1ccccc1OS(=O)(=O)c1ccc(C)cc1 | nt | ? | -8%
Nc1ncnc2c1ncn2[C@@H]1O[C@H](COP(=O)(O)O)[C@@H](O)[C@@H]1O | nt | 13%[20.9 µM] | -11%
Cc1oc2cc(OCc3cnn(-c4ccccc4)c3)ccc2c(=O)c1Oc1ccccc1F | -2 | 5µM* | -18%
CCOC(=O)c1ccc(NC(=S)NNC(=O)COC)cc1 | 16 | 8.9µM* | -20%
Cc1cc(C)cc(NC(=O)N2CCN(S(C)(=O)=O)CC2)c1 | nt | 3% | nt
CNC(=O)c1ccc(OCc2ccccc2)c(OC)c1 | -107* | 7% | -5%
SMILES | PNC inhibitor | ALDH1A1 block | HPGD block
Cc1cc(C(=O)CCC(=O)N2CCN(S(=O)(=O)c3cccs3)CC2)c(C)s1 | -100* | -10% | -7%
O=c1c[n+](CC[n+]2cc(=O)o[nH]2)[nH]o1 | nt | -1%[13.5 µM] | 4%
O=C(c1ccc(Cl)cc1Cl)c1ncc(C(F)(F)F)cc1Cl | 36 | 10% | -19%
CC(CCc1ccccc1)NC(=O)c1ccco1 (centres undefined) | 21 | 0% | -17%
CCCCC/C=C\C/C=C\C/C=C\C=C\[C@@H](O)CCCC(=O)O | nt | 5% | -5%
CCOC(=O)c1c(NC(=O)CC2SC(N)=NC2=O)sc2c1CCC(C)C2 (centres undefined) | 45 | 16µM* | -24%
COc1cc(NC(=O)CCCc2c[nH]c3ccccc23)cc(OC)c1 | -24 | -5% | -14%
CCCCCCCn1c(=N)n(CC(O)c2ccco2)c2ccccc21 (centres undefined) | nt | -7% | nt
CC(=O)c1cccc(CN2CCN(Cc3ccc(F)cc3)C(CCO)C2)c1 (centres undefined) | nt | 28µM* | nt
O=C(/C(=N/N=C/c1ccc(O)c(O)c1)c1ccccc1)c1ccccc1 | ? | 0% | -18%
O=C(CSc1nnnn1C1CCCCC1)Nc1ccccc1F | nt | 4µM* | nt
O=C(CSc1ncnc2[nH]ncc12)Nc1cccc(Oc2ccccc2)c1 | nt | 20µM* | nt
COCCN(CCOC)C(=O)COC(=O)c1ccc(Cl)c(S(=O)(=O)N(C)c2ccccc2)c1 | nt | 9% | nt
